Where “and” joins values, the source holds several entries; their conditions need not be identical. Identical values can stand only once. Counter-ions that a name gives are not always drawn.
Tests used:
Experiment in all cases: Euclidean distance of Cell Painting phenotypic profile (signed KS, 77 features) to DMSO centroid (dimensionless distance); 5 or 10 uM (library dependent); higher = stronger phenotypic change vs DMSO (phenoactivity)
Conditions in all cases: 48 h
786-O = system: 786-O
How it was run: (§1)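 At 10 or 5 uM, as set by the library, and 0.1% DMSO final, compounds were applied for 48 h to five cancer lines and one healthy fibroblast line. Stained cells were imaged confocally at 20X in 9 fields per well, and Harmony extracted 77 features scored as signed Kolmogorov-Smirnov statistics against vehicle wells on the same plate. Profiles underwent plate-position correction, correlation weighting and replicate averaging at the top dose. Phenoactivity is the Euclidean distance from each such profile to the median vehicle profile.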

A549 = system: A549
How it was run: as §1

DU145 = system: DU145
How it was run: as §1

FB = system: FB
How it was run: as §1

HEPG2 = system: HEPG2
How it was run: as §1

OVCAR4 = system: OVCAR4
How it was run: as §1

Row | Compound | Euclidean distance (786-O) | Euclidean distance (A549) | Euclidean distance (DU145) | Euclidean distance (FB) | Euclidean distance (HEPG2) | Euclidean distance (OVCAR4)
1 | COc1ccc(OC)c(C(O)CNC(=O)CN)c1 (centres undefined) [Midodrine] | 0.905 | 1.21 | 0.468 | 0.683 | 0.342 | 0.78
2 | NS(=O)(=O)c1ccccc1 [Benzenesulfonamide] | 1.16 | 0.87 | 1.05 | 1.27 | 0.909 | 0.962
3 | O=C(NC1CCNCC1)c1n[nH]cc1NC(=O)c1c(Cl)cccc1Cl | 3.37 | 3.2 | 2.81 | 4.13 | 2.47 | 3.69
4 | N[C@@H](CCC(=O)O)C(=O)O [(S)-Glutamic acid] | 1.39 | 0.982 | 1.47 | 0.799 | 0.834 | 1.57
5 | N#CC(=C(/N)Sc1ccccc1N)/C(C#N)=C(\N)Sc1ccccc1N | 1.54 | 1.18 | 0.907 | 1.57 | 1.81 | 1.48
6 | CCCOc1ccc2[nH]c(NC(=O)OC)nc2c1 [Oxibendazole] | 2.66 | 2.7 | 3.08 | 2.55 | 1.73 | 2.58
7 | CC(=O)/N=c1/sc(S(N)(=O)=O)nn1C [Methazolamide] | 1.32 | 0.988 | 0.818 | 0.885 | 0.858 | 1.5
8 | c1ccc2[nH]c(-c3cscn3)nc2c1 [Thiabendazole] | 1.16 | 0.753 | 1.31 | 1.1 | 1.93 | 0.914
9 | Cc1ccc(-c2ccc(C)cn2)nc1 [Abametapir] | 1.7 | 1.07 | 0.964 | 1.34 | 1.61 | 0.964
10 | CCc1oc2ccccc2c1C(=O)c1cc(Br)c(O)c(Br)c1 [Benzbromarone] | 0.882 | 0.749 | 0.48 | 1.01 | 0.723 | 1.14
11 | CNCc1ccc(-c2[nH]c3cc(F)cc4c3c2CCNC4=O)cc1 | 1.61 | 1.12 | 0.651 | 1.66 | 1.33 | 1.23
12 | CCCCc1nc(Cl)c(CO)n1Cc1ccc(-c2ccccc2-c2nnn[nH]2)cc1 [Losartan Potassium (DuP 753)] | 0.807 | 0.621 | 0.847 | 0.722 | 0.759 | 0.893
13 | CO[C@H]1/C=C/O[C@@]2(C)Oc3c(C)c(O)c4c(c3C2=O)C2=NC3(CCN(CC(C)C)CC3)NC2=C(NC(=O)/C(C)=C\C=C\[C@H](C)[C@H](O)[C@@H](C)[C@@H](O)[C@@H](C)[C@H](OC(C)=O)[C@@H]1C)C4=O [Rifabutin] | 1.26 | 0.759 | 1.51 | 1.08 | 2.11 | 1.35
14 | CN(C)c1ccc2c(c1)Sc1cc(N(C)C)ccc1N2 [TRx0237 (LMTX) mesylate] | 2.79 | 3.35 | 2.69 | 3.38 | 2.95 | 2.88
15 | COc1cc2c(Oc3ccc4[nH]c(C)cc4c3F)ncnc2cc1OCCCN1CCCC1 [Cediranib Maleate] | 4.34 | 4.46 | 3.51 | 4.67 | 4.09 | 5.11
16 | CC(=O)c1c(C)c2cnc(Nc3ccc(N4CCNCC4)cn3)nc2n(C2CCCC2)c1=O | 5.92 and 5.88 | 3.42 and 3.04 | 5.03 and 4.42 | 6.3 and 5.78 | 5.39 and 4.73 | 5.52 and 5.47
17 | O=C(/C=C/c1ccc(O)c(O)c1)O[C@@H]1C[C@](O)(C(=O)O)C[C@@H](O)[C@H]1O [Chlorogenic Acid] | 1.05 | 1.05 | 1.38 | 1.17 | 1.21 | 1.15
18 | Nc1ccc(S(=O)(=O)NC(=O)c2ccccc2)cc1 [Sulfabenzamide] | 0.937 | 0.388 | 0.77 | 0.837 | 0.665 | 1.75
19 | NC(=O)[C@@H](CCC(F)(F)F)N(Cc1ccc(-c2ncon2)cc1F)S(=O)(=O)c1ccc(Cl)cc1 | 2.13 | 1.14 | 1.04 | 2.28 | 1.48 | 0.855
20 | CC(C)c1cc(-c2n[nH]c(=O)n2-c2ccc3c(ccn3C)c2)c(O)cc1O [Ganetespib (STA-9090)] | 3.55 | 2.86 | 4.37 | 2.43 | 3.34 | 2.93
21 | N[C@@H](C(=O)N[C@@H]1C(=O)N2C(C(=O)O)=C(Cl)CS[C@H]12)c1ccccc1 [Cefaclor] | 1.19 | 0.817 | 0.688 | 0.8 | 0.709 | 1.53
22 | N#CC[C@H](C1CCCC1)n1cc(-c2ncnc3[nH]ccc23)cn1 [Ruxolitinib Phosphate] | 1.96 | 1.67 | 1.41 | 1.39 | 1.1 | 1.26
23 | C[C@H](CCC(=O)NCCS(=O)(=O)O)[C@H]1CC[C@H]2[C@@H]3[C@@H](O)C[C@@H]4C[C@H](O)CC[C@]4(C)[C@H]3CC[C@]12C [Tauroursodeoxycholic Acid (TUDCA)] | 0.663 | 1.8 | 0.772 | 1.04 | 0.686 | 1.23
24 | CS(=O)(=O)CCNCc1ccc(-c2ccc3ncnc(Nc4ccc(OCc5cccc(F)c5)c(Cl)c4)c3c2)o1 | 3.78 | 3.57 | 3.75 | 4.09 | 4.37 | 3.36

From the supplement of paper PMC10127200
